A selection: hits, their analogues and other compounds. The true share with any hit is near 1.7%.
PrPC TRFRET = reduces human prion protein on the cell surface. P04156. cell surface PrPC, TR-FRET read-out. inhibition, % at 13.8 µM. 370,000 compounds, 0.43% hits. AID 720596; in the data active means inhibition above about 24%; further: 0% = median of the test wells and 100% = reference compound wells
SSB-PriA inh = blocks PriA binding to SSB C-terminal tail. AlphaScreen SSBct-PriA binding, biotinylated peptide. inhibition, % at 33 µM. 430,000 compounds, 0.6% hits. AID 1272365; in the data active means inhibition mostly above about 37%, no sharp cut-off; inactive means mostly below about 20%;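 further: plate controls were negative control peptide for no effect and reference peptide for full effect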
PrP UTR inh = suppresses PrP 5' UTR mRNA reporter expression | cell-based PrP 5' UTR mRNA reporter, plate reader | inhibition, % (test concentration not listed) | 340,000 compounds, 0.35% hits | AID 488862; in the data active means inhibition above about 52%; further: 0 = median of the neutral control wells
Y pestis TopoI = inhibitors of Yersinia pestis topoisomerase I; Y. pestis Topo-I cleavage product accumulation, plate reader; activity, % at 10 µM; 360,000 compounds, 0.064% hits; in the data active means activity above about 50%, passing the limit was not always enough; inconclusive means no clear call, values can overlap the other calls
PfHsp40 yeast = rescue of PfHsp40-mediated yeast toxicity. S. cerevisiae expressing PfHsp40, growth rescue, ATP luminescence. growth rescue, % at 12.5 µM. 340,000 compounds, 0.68% hits; in the data active means growth rescue above about 28%, passing the limit was not always enough; inconclusive means no clear call, values can overlap the other calls;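 further: yeast W303a lacking pdr1 and pdr3 grown in galactose medium; growth measured after three days at 30 °C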
BJeLR viability = kills HRASV12-expressing BJeLR cells; BJeLR (HRASV12) viability, CellTiter-Glo ATP luminescence, 48 h; 300,000 compounds, 0.17% hits; inhibition, % (concentration not given with the values); in the data active means inhibition above about 50%; inconclusive means no clear call, values can overlap the other calls
Active calls of the source: *; ? = inconclusive; . = no result shown; ! = not confirmed by another sample.

SMILES | PrPC TRFRET | SSB-PriA inh | PrP UTR inh | Y pestis TopoI | PfHsp40 yeast | BJeLR viability
OCC12COC(c3ccccc3)N1C(c1ccccc1)OC2 (stereo not drawn) | -3 | -4 | 6 | 3 | -1 | 16
O=C(Cc1ccc([N+](=O)[O-])cc1)N1CCCCCC1 | -4 | -17 | -28 | 6 | 0 | 5
CCOC(=O)CCC(=O)N(CC(F)(F)F)C1CCOCC1 | . | -9 | . | . | . | .
Cc1cc(C=NNC(N)=S)c(O)c(C=NNC(N)=S)c1 | . | 59* | . | . | . | .
O=C(CCc1csc(NC(=O)Nc2cccc(Cl)c2)n1)NCCC1=CCCCC1 | . | -3 | . | . | . | .
COc1cc(S(=O)(=O)NC2CCCCC2)ccc1F | 7 | -15 | 0 | -7 | 4 | -12
COc1cccc(Nc2nc(-c3ccccc3)nc3ccccc23)c1 | 6 | -53 | 11 | -33 | 38* | -7
CC(=O)[C@]1(O)Cc2c(O)c3c(c(O)c2[C@@H](O[C@H]2C[C@H](N)[C@H](O)[C@H](C)O2)C1)C(=O)c1ccccc1C3=O | . | 42 | . | . | . | 82*
CC1CCC2C(C)C(=O)OC3OC4(C)CCC1C32OO4 (stereo not drawn) | 0 | 3 | -25 | 4 | 137* | -2
CCCCn1c(=O)[nH]c(=O)c2c1nc(CN1C(=O)c3ccccc3S1(=O)=O)n2CCC | 12 | 6 | -5 | 13 | 0 | 13
Cc1ccc(-n2c(Cc3cccn3C)nnc2SCC(=O)Nc2cccc(C)c2)cc1 | . | 48 | . | . | . | .
Cc1cccc(NC(=O)CSc2ccc(-c3ccccn3)nn2)c1C | 1 | 0 | -28 | -2 | 200* | -1
COc1ccccc1-c1ccc(=O)n(CC(=O)N2CCN(c3ccc(-c4ccccn4)nn3)CC2)n1 | . | 104* | . | . | . | .
CCCN1CCCc2cc(CCNC(=O)OC)ccc21 | . | 64* | . | . | . | .
O=C(c1ccsc1)N1CC(N2C(=O)C3CC=CCC3C2=O)C1 (stereo not drawn) | . | -3 | . | . | . | .
O=C(c1ccc(N2CCN(C(=O)c3ccccc3Br)CC2)cc1)c1cccc(F)c1 | 6 | -21 | 9 | 29 | 34* | 5
C=C(C)COc1ccc(-c2[nH]ncc2-c2ccc(OC)cc2)c(O)c1 | 10 | 6 | -7 | -5 | 92* | 3
COc1ccc(NC(=O)Cc2csc(Nc3cccc(Cl)c3)n2)c(OC)c1 | . | 16* | . | . | . | .
CN(C)CCN(C(=O)c1ccc(C(=O)c2ccccc2)cc1)c1nc2cc3c(cc2s1)OCCO3 | -4 | 49* | -32 | 17 | -1 | 5
COc1ccc(CN2CCN(Cc3ccco3)CC2)cc1 | 4 | -6 | -5 | 3 | 1 | -7
O=C(C1=C(Nc2ccccc2)c2ccccc2S(=O)(=O)N1)c1ccccc1 | -6 | 42* | -35 | -2 | 3 | -3
O=C(Cc1csc(Nc2ccc(F)cc2)n1)Nc1ccc2c(c1)OCCO2 | . | 6 | . | . | . | .
COc1ccc(N2CCN(CCCNC(=O)C(=O)c3c[nH]c4ccccc34)CC2)cc1 | -3 | 48* | -14 | 6 | 0 | -4
C=CCn1c2ccccc2c(=O)c2cc(C#Cc3ccccn3)ccc21 | -13 | -12 | -55 | 2 | 29* | .
Cc1c[nH]c2cccc(OCC(CNC(C)(C)C)OC(=O)c3ccccc3)c12 (stereo not drawn) | 0 | 49* | -20 | -4 | 15 | 5
SMILES | PrPC TRFRET | SSB-PriA inh | PrP UTR inh | Y pestis TopoI | PfHsp40 yeast | BJeLR viability
Cc1cc(O)c(CN(C)C)c2c1C(=O)/C(=C/c1ccco1)O2 | -4 | 0 | 0 | -6 | 1 | -1
COC(=O)c1[nH]c2cccc(OC)c2c1NC(=O)CN1CCOCC1 | 2 | -14 | -17 | 10 | 52* | -2
CCOC(=O)c1c(NC(=O)c2sc3ccccc3c2Cl)sc(Cc2ccc3c(c2)OCO3)c1C | . | -6 | . | . | . | .
O=C(CSc1n[nH]c(-c2ccccn2)n1)Nc1ccc(Cl)cc1 | 9 | -24 | 9 | -5 | 0 | 8
O=C(/C=C/c1cccs1)Nc1cccc(NC(=O)/C=C/c2cccs2)n1 | 6 | -1 | -70 | 0 | 2 | -14
OCC[C@@H]1C[C@@H](O)[C@H](O)[C@@]2(Cc3ccccc3CO2)O1 | 4 | -6 | -27 | -2 | 46* | 10
O=C(Cn1cnc2ccccc21)N1CC(c2nc(-c3ccc[nH]c3=O)no2)C1 | . | 4 | . | . | . | .
O=S(=O)(C[C@H]1CCCN1S(=O)(=O)c1ccccc1Br)c1ccccc1 | . | -5 | . | . | . | .
Nc1nc(-c2cccs2)c(CC(=O)O)s1 | -9 | 4 | -29 | 8 | -1 | 0
CCOC(=O)C(=NNc1ccc([N+](=O)[O-])cc1[N+](=O)[O-])C(=O)OCC | . | 90* | . | . | . | .
Cc1cccc(N2CCN(C(=O)c3ccncc3)CC2)c1C | 6 | -12 | -27 | 4 | -1 | -3
CCC(Oc1ccc(Br)cc1Cl)C(=O)Nc1nnc(C2CC2)s1 (stereo not drawn) | -3 | -7 | -5 | 24 | 60* | -6
COc1c(C(O)CC(C)C)ccc2c1C(=O)OCc1cc(C)cc(O)c1O2 (stereo not drawn) | -3 | -4 | -11 | 7 | 1 | 0
CCn1cc(NC(=O)N(CCO)Cc2ccccc2)c2ccccc21 | . | 3 | . | . | . | .
Cc1cc(C)c2sc(N(CCCN(C)C)C(=O)c3ccc(S(=O)(=O)N4CCCc5ccccc54)cc3)nc2c1 | -10 | 47*! | -17 | -19 | 1 | 23
O=C1C2C3C=CC(C3)C2C(=O)N1CCCCN1C(=O)C2C3C=CC(C3)C2C1=O (stereo not drawn) | 2 | -10 | -8 | -6 | -1 | -2
COCCCn1c(NS(=O)(=O)c2ccc(C)cc2)c(S(=O)(=O)c2ccc(C)cc2)c2nc3ccccc3nc21 | . | 59* | . | . | . | .
CC(Cc1cccs1)NC(=O)Nc1ccc(Cl)cc1 (stereo not drawn) | 11 | -16 | -56 | 18 | 1 | -2
O=C1C=C(c2ccccc2)C(=O)N1Nc1ccccc1 | 1 | -19 | -1 | -2 | 264* | -9
CC(CCc1ccccc1)NC(=O)Cc1nnc(-c2ccccc2)o1 (stereo not drawn) | . | -9 | . | . | . | .
CS(=O)(=O)c1ccc(C(=O)Nc2nc(-c3ccccn3)cs2)cc1 | . | 75* | . | . | . | .
COC(=O)c1ccc2nc(NC(=O)c3cc(Cl)sc3Cl)sc2c1 | . | -20 | . | . | . | .
Cc1ccc(NC(=O)CSc2ccc(-c3ccccn3)nn2)cc1 | 5 | 6 | 2 | -8 | 103* | -9
O=C(C(Sc1ccccc1)c1ccccc1)N1CCN(c2ccccc2F)CC1 (stereo not drawn) | 4 | -28 | 3 | 55* | 5 | 5
Cc1ccc(S(=O)(=O)N(C)c2c(C)ccc(S(=O)(=O)N3CCN(C)CC3)c2C)cc1 | -12 | 17 | -3 | -1 | 49* | -2
NS(=O)(=O)c1ccc(NC(=S)NC(=O)c2ccc3c(c2)OCO3)cc1 | 12 | -5 | -53 | 10 | 1 | -2
Cc1nnc(NC(=O)CSc2ccc(-c3ccccn3)nn2)s1 | . | 56* | . | . | . | 8
Cc1nc2c(F)c(F)c(C(F)(F)F)c(F)c2[nH]1 | -3 | -4 | 1 | 2 | 88* | 2
COc1ccc(C(=O)Nc2ccccc2C#N)cc1OC | . | -4 | . | . | . | .

Screening results deposited in PubChem by several laboratories.
